SMILES strings stand for the structures. Records with an inconclusive call do not appear. A call without a number means that no potency is given here. Calls of active or inactive are those of the source. Calls follow the shape of the dose curve; as a rule, active = well fitted inhibition curve with a large enough effect; inconclusive = small, poorly fitted or top-dose-only effect; inactive = flat fitted curve, though single readings scatter. *1 amine or outer side, *2 acyl side, *3 side chain or, on linkers, in order; H or OH if unused. Where a SMILES comes first, the peptide text is derived from it. [ ]: non-standard residue; d: D form. X4 = CC(C)=CCc1cc(C(O)C(N[*:1])C(=O)[*:2])ccc1O

Sequence of Phospholipid hydroperoxide glutathione peroxidase GPX4 (Homo sapiens) (P36969 whole entry, looked up): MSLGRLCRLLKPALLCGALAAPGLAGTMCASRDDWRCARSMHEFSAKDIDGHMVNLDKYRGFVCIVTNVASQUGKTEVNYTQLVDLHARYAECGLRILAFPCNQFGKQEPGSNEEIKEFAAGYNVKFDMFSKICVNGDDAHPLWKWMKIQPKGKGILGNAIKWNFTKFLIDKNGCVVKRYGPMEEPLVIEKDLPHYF

The assay deals with Phospholipid hydroperoxide glutathione peroxidase GPX4 (Homo sapiens) (UniProt P36969). In words: Primary qHTS Assay for Inhibitors of Recombinant Selenoprotein Glutathione Peroxidase 4 (GPX4) (AID 1845192). Also: nearly all actives have a fitted effect of over 65% in size. The following applies: recombinant GPX4, GR-coupled NADPH fluorescence, 15 min; series mostly up to 50 µM. An outline of the steps:
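GR-coupled assay: recombinant GPX4 preincubated 30 min with compound at room temperature; final 200 nM GPX4, 1 mM GSH, 0.5 mM cumene hydroperoxide, 0.5 mM NADPH, 100 nM GR, 0.01% BSA, pH 7.5 Tris. NADPH fluorescence (340/450 nm) read at 0 and 15 min.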
For the compound `CC1CC[C@]2(C(=O)O)CC[C@]3(C(=O)O)C(=CCC4[C@@]5(C)CC[C@H](O[C@@H]6O[C@H](CO)[C@@H](O)[C@H](O)[C@H]6O)C(C)(C)C5CC[C@]43C)C2C1C` (stereo partly specified), the Potency result was “inactive”.

Take `C[C@H]1CC(=O)Nc2cccc(-c3cnn(C(C)(C)C)c3)c2N1`: the Potency entry is “inactive”.

On to `CC12CCC(OC3OC(CO)C(O)C(OC4OC(CO)C(O)C(O)C4O)C3O)CC1CCC1C2CCC2(C)/C(=C3/COC(=O)C3)CCC12O` (stereo unspecified), for which the Potency result is “inactive”.

In the case of `NC(=O)[C@H]1CCS[C@@H]2C[C@]3(CCCN3C(=O)Cc3ccc(NC(=O)COc4ccc(Cl)cc4Cl)cc3)C(=O)N12`, the Potency entry is “inactive”.

With `O=C(O)CC(=O)OC[C@H]1O[C@@H](Oc2ccc3c(c2)OC[C@H]2c4cc5c(cc4O[C@@H]32)OCO5)[C@H](O)[C@@H](O)[C@@H]1O`, the Potency result was “inactive”.

As for `COC(=O)C1=CO[C@@H](O[C@@H]2O[C@H](CO)[C@@H](O)[C@H](O)[C@H]2O)[C@@H]2[C@@](C)(O)[C@@H](OC(=O)/C=C/c3ccc(O)cc3)C[C@]12O`, the Potency entry was “inactive”.

As for `CC(C)=CCc1cc(C(O)C2NC(=O)CNC(=O)C(Cc3c[nH]c4ccccc34)NC(=O)C3CCCN3C(=O)CNC(=O)C(C(C)C)NC(=O)CNC2=O)ccc1O` (stereo unspecified) (cyclo(G[X4]GVGPW); configuration not given here), the Potency entry is “inactive”.

Consider `C[C@@H]1CN(Cc2ccccc2)C[C@H]1c1nc2c(cnn2C2CCOCC2)c(=O)[nH]1`, for which the Potency result is “inactive”.

`C=C[C@]1(C)C=C2CCC3C(C)(CCC[C@@]3(C)C(=O)O)C2CC1` (stereo partly specified): the Potency result is “inactive”.

On to `C=CC(C)(CC/C=C(\C)C(=O)OC)OC1OC(COC(=O)CC(C)(O)CC(=O)O)C(OC2OC(CO)C(O)C(O)C2O)C(O)C1O` (stereo unspecified), for which the Potency entry is “inactive”.

`O=C(NCc1cccc(O)c1)Nc1nc(-c2ccncc2)cs1`: the Potency entry is “inactive”.

Take `C[C@@H]1CC[C@]2(C(=O)O[C@@H]3O[C@H](CO)[C@@H](O)[C@H](O)[C@H]3O)CC[C@]3(C)C(=CCC4[C@@]5(C)C[C@@H](O)[C@H](O)[C@](C)(C(=O)O)C5CC[C@]43C)[C@@H]2[C@]1(C)O` (stereo partly specified): the Potency entry was “inactive”.

For the compound `COC(=O)CC(O)CC(O)/C=C/c1c(C)ccc2c1C(O)CC(C)C2` (stereo unspecified), the Potency entry is “inactive”.

For the compound `O=C1OCc2cc3cccc(O[C@@H]4O[C@H](CO)[C@@H](O)[C@H](O)[C@H]4O)c3c(O)c21`, the Potency entry was “inactive”.

For the compound `C=C1C[C@@]23CCC4[C@@](C)(CCC[C@@]4(C)C(=O)OC)C2CC[C@@H]1C3` (stereo partly specified), the Potency entry is “inactive”.

Consider `CC1(C)C2CC=C(COC3OC(COC4OCC(O)(CO)C4O)C(O)C(O)C3O)C1C2` (stereo unspecified), for which the Potency result was “inactive”.
